From PubChem BioAssay (Tox21)
A number with no mark means an inactive call. Calls of active or inactive are those of the source. Calls come from the whole dose curve; as a rule, active = well fitted curve in the direction sought with a large enough effect in the repeat runs; inconclusive = weak or mixed curves; inactive = flat fitted curve, though single readings scatter.
% is set by controls: 0 for no effect and ±100 for the full control effect; potency is the fitted concentration of half-maximal effect; tags give direction and shape of the fitted curve or compound fluorescence and quenching.

Assay: qHTS assay to test for compound auto fluorescence at 460 nm (blue) in HepG2 cell free culture (AID 720685)
Conditions: Cell-free culture medium, blue autofluorescence 405/460 nm; series mostly up to 91.3 µM; fluorescence, % of fluorescent control: at the top concentration
Text: U.S. Tox21 Program National Center for Advancing Translational Sciences [NCATS] NIH Chemical Genomics Center [NCGC] U.S. Environmental Protection Agency [EPA] National Institutes of Environmental Health Sciences [NIEHS] National Toxicology Program [NTP] U.S. Food and Drug Administration [FDA] Tox21 Assay Overview: Compound auto fluorescence often interferes with screening of the compound library against various biological targets and signaling pathways. Some of these compounds may have fluorophoric properties. Such properties may interfere with the assay outputs resulting in false positives and/or negatives. To decrease such complications and ensure the compound activities are relevant in terms of biological response, the Tox21 10K compound library was screened for auto fluorescence. From the fluorophores used as reporter signals in our screening assays, the auto fluorescence equivalencies of compounds against three fluorophores have been evaluated: Triamterene, Fluorescein and Rose Bengal sodium for blue, green and red fluorescence, respectively. The fluorescence intensities were measured using Excitation/Emission wavelengths at 405/460nm, 485/535nm and 540/590nm for blue, green and red labels, respectively. This assay includes the blue fluorescence data.
Tox21 Assay Protocol Summary: 5 uL of culture medium (MEM containing 10% FBS) per well was dispensed into black wall/clear bottom 1536-well plates using a Multidrop Combi Dispenser (ThermoFisher Scientific, Waltham, MA). After 23 nL compound or DMSO vehicle was transferred into assay plate by a pintool work station (Kalypsys, San Diego, CA), fluorescence intensities in the assay plates were measured by an Envision (PerkinElmer, Shelton, CT) plate reader using three labels for measuring blue, green and red fluorescence at […] 460, 535 and 590nm respectively.
With `CCCCCCC(C)Nc1ccc(Nc2ccccc2)cc1` (stereo not given) the “fluorescence, % of fluorescent control” value was 0.268%. With `Clc1ccc(C(Cn2ccnc2)OCc2ccsc2Cl)c(Cl)c1` (stereo not given) the “fluorescence, % of fluorescent control” value was 0.0497% [at 46 µM]. For `CCN=C1C=CC(=C(c2ccc(N(CC)CC)cc2)c2ccc(N(CC)CC)cc2)c2ccccc21`, the “fluorescence, % of fluorescent control” value was -0.0327%. With `CC1(C)C(=O)N(Br)C(=O)N1Br` the “fluorescence, % of fluorescent control” value was -0.228%. For `O=C1NCN(c2ccccc2)C12CCN(CCCC(c1ccc(F)cc1)c1ccc(F)cc1)CC2`, the “fluorescence, % of fluorescent control” value was -0.0132% [at 46 µM]. `CC(CN(C)C)CN1c2ccccc2CCc2ccccc21` (stereo not given) gave a fluorescence, % of fluorescent control of 0.118% [at 18.6 µM]. With `C=CCCCCCCC=C` the “fluorescence, % of fluorescent control” value was -0.114%. With `C=C(C)C(=O)OCCC[Si](Cl)(Cl)Cl` the “fluorescence, % of fluorescent control” value was -0.104%. With `C[n+]1c2cc(N)ccc2cc2ccc(N)cc21` (tested in a mixture with another compound) the Potency was 11.2 µM [fluorescent] (active). With `Brc1ccccc1-c1ccccc1` the “fluorescence, % of fluorescent control” value was 0.137%. In the case of `O=C1NC2CCCCN2C12CCN(CCCN1c3ccccc3CCc3ccc(Cl)cc31)CC2` (stereo not given), the “fluorescence, % of fluorescent control” value is reported as 0.0061% [at 46 µM]. With `CCCCCCOc1ccc(O)cc1` the “fluorescence, % of fluorescent control” value was -0.137%. With `Nc1ncnc2c1ncn2[C@@H]1O[C@H](COP(=O)(O)O)[C@@H](O)[C@H]1O` the “fluorescence, % of fluorescent control” value was 0.0579% [at 46 µM]. With `COc1ccccc1OCCNCC(O)COc1cccc2[nH]c3ccccc3c12` (stereo not given) the “fluorescence, % of fluorescent control” value was -0.0338% [at 46 µM]. In the case of `CCCCCCCCCCCC(=O)N(CC)CC`, the “fluorescence, % of fluorescent control” value is reported as -0.0302%. In the case of `CCc1cccc(C)c1`, the “fluorescence, % of fluorescent control” value is reported as -0.235% [at 95.7 µM]. With `CCCN(CCc1cccs1)[C@H]1CCc2c(O)cccc2C1` the “fluorescence, % of fluorescent control” value was -0.107% [at 46 µM]. With `COCC(=O)O[C@]1(CCN(C)CCCc2nc3ccccc3[nH]2)CCc2cc(F)ccc2[C@@H]1C(C)C` the “fluorescence, % of fluorescent control” value was 0.0158% [at 46 µM]. With `CC(=O)OC(OC(C)=O)c1ccc([N+](=O)[O-])o1` the “fluorescence, % of fluorescent control” value was 0.226% [at 95.7 µM]. With `CCCCCCOc1cc(C)c(O)c(C)c1C` the “fluorescence, % of fluorescent control” value was 0.0531% [at 95.7 µM]. For `CSc1ccc2c(c1)N(CCC1CCCCN1C)c1ccccc1S2` (stereo not given), the Potency was “inactive”. For `CN1[C@@H]2CC[C@@H]1CC(OC(=O)C(CO)c1ccccc1)C2` (stereo not given in full), the “fluorescence, % of fluorescent control” value was 0.0209% [at 46 µM]. In the case of `CC1=C(/C=C/C(C)=C/C=C/C(C)=C\C=O)C(C)(C)CCC1`, the “fluorescence, % of fluorescent control” value is reported as 0.669%. For `Cc1nc(Nc2ncc(C(=O)Nc3c(C)cccc3Cl)s2)cc(N2CCN(CCO)CC2)n1`, the “fluorescence, % of fluorescent control” value was 1.33% [at 46 µM]. For `CN(Cc1cc(Br)cc(Br)c1N)C1CCCCC1`, the “fluorescence, % of fluorescent control” value was 1.43% [at 46 µM]. In the case of `CC(NCCC(c1ccccc1)c1ccccc1)c1ccccc1` (stereo not given), the “fluorescence, % of fluorescent control” value is reported as -0.0203% [at 46 µM]. With `CCN(CC)CCOC(=O)C1(C2CCCCC2)CCCCC1` the “fluorescence, % of fluorescent control” value was -0.0283% [at 46 µM]. In the case of `CCCCCCCCCCCCCCNCCO`, the “fluorescence, % of fluorescent control” value is reported as 0.0575% [at 46 µM]. For `O=Nc1ccc(NO)cc1`, the “fluorescence, % of fluorescent control” value was -0.197% [at 95.7 µM]. For `C=CC(=O)OCCOCC(CC)(COCCOC(=O)C=C)COCCOC(=O)C=C`, the “fluorescence, % of fluorescent control” value was -0.122% [at 95.7 µM]. In the case of `C[C@H]1O[C@@H](O[C@H]2[C@@H](O)C[C@H](O[C@H]3[C@@H](O)C[C@H](O[C@H]4CC[C@@]5(C)[C@H](CC[C@@H]6[C@@H]5C[C@@H](O)[C@]5(C)[C@@H](C7=CC(=O)OC7)CC[C@]65O)C4)O[C@@H]3C)O[C@@H]2C)C[C@H](O)[C@@H]1O`, the Potency is reported as “inactive”. With `C=CC(=O)OCC(O)COc1ccccc1` (stereo not given) the “fluorescence, % of fluorescent control” value was 0.0539%. For `CCCOc1sc(C(=O)N2CCC(c3cc(CN)ccc3F)CC2)c(C)c1Br`, the “fluorescence, % of fluorescent control” value was -0.159%. For `CN(C)CCCN1c2ccccc2Sc2ccc(C(F)(F)F)cc21`, the “fluorescence, % of fluorescent control” value was 0.041% [at 46 µM]. `CCCCOc1ccc(C(=O)CCN2CCCCC2)cc1` showed a fluorescence, % of fluorescent control of 0.0259% [at 18.6 µM]. For `CCC(=O)OCCc1ccccc1`, the “fluorescence, % of fluorescent control” value was -0.0755%. In the case of `O=Cc1ccc(F)cc1`, the “fluorescence, % of fluorescent control” value is reported as -0.15%. In the case of `NC(=O)c1ccccc1N`, the “fluorescence, % of fluorescent control” value is reported as -0.0083%. For `C[C@@]12C(=O)OC(=O)[C@]1(C)C1CCC2O1`, the fluorescence, % of fluorescent control was -0.0149% [at 18.6 µM]. With `CCO[Si](CCCSSSSCCC[Si](OCC)(OCC)OCC)(OCC)OCC` the “fluorescence, % of fluorescent control” value was -0.0344%.
